Here are results for eleven molecules from ChEMBL document CHEMBL3988442, “University of Dundee, Small-Polar-MMV Screening Library” (2021).

For some of these results: Entries with a potency or affinity are not part of this list.

Holding throughout (design): scale not given: direction of the effect not stated beside the values
In test [1] the target is Protein translocase subunit SecA (Escherichia coli (strain K12)) (UniProt P10408). The experiment in a line: Assay to Identify E. coli SecA ATPase Inhibitors. Type of test: functional. To be noted: 30 µM.
For test [2], the target named is T1, Ubiquitin-activating enzyme e1, putative (Leishmania donovani (strain BPK282A1)) (UniProt E9BSI1).
T1 sequence (whole entry): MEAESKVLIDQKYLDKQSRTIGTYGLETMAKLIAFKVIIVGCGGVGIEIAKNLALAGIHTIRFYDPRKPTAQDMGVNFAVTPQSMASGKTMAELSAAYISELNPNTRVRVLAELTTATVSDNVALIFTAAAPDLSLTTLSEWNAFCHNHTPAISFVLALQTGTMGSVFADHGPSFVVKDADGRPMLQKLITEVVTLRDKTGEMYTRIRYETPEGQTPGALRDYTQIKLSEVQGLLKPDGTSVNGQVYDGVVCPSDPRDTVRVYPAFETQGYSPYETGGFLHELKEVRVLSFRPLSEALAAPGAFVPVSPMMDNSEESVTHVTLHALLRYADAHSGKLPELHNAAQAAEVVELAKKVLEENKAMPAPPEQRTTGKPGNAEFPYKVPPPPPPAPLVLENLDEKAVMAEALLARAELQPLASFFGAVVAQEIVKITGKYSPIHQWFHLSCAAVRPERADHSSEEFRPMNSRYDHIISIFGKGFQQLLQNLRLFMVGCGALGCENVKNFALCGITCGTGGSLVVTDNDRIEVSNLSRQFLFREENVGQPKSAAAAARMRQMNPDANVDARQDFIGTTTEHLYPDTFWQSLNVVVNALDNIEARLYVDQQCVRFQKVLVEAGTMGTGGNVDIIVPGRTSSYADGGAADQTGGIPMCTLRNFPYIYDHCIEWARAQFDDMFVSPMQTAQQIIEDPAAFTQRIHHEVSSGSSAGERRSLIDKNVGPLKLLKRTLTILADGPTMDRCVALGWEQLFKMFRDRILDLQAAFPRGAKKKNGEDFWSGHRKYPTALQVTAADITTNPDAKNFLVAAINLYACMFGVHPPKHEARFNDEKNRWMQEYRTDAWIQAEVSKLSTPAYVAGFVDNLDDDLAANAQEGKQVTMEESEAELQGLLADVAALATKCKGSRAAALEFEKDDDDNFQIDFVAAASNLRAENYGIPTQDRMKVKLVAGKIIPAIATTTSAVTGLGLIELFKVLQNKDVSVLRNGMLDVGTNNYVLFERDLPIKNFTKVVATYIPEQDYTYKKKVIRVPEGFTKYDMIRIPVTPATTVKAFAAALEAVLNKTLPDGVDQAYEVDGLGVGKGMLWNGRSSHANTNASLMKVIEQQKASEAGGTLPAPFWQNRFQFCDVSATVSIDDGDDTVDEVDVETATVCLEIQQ
The test is described as follows: Leishmania donovani Ubiquitin Activating Enzyme (LdE1). The class given is functional. To be noted: 30 µM.

Test [3] concerns the target AMP-activated protein kinase, AMPK (Homo sapiens) (UniProt P54646+O43741+P54619+Q9UGJ0+Q9Y478+Q13131+Q9UGI9). The experiment in a line: AMP-dependent Kinase enzyme assay. An in vitro enzyme assay that detects ADP turnover that is directly proportional to AMPK activity. This uses naive AMPK that is activated during the assay with MK-8722. Type of test: functional. To be noted: 30 µM.

Test [4] addresses Sialic acid-binding Ig-like lectin 9 (Homo sapiens) (UniProt Q9Y336). The experiment in a line: Hs-Siglec9 ALPHAscreen SOP 20170721. To be noted: 10 µM. (Bead proximity is the source of the signal in Alpha formats.)
Test [5] relates to Trypanosoma cruzi. The test is described as follows: Trypanosoma cruzi phosphomannomutase and mannose-1-phosphate guanylyltransferase assay. Type of test: functional. Conditions: 10 µM.
Test [6] concerns the target T2, Arginase-2, mitochondrial (Homo sapiens) (UniProt P78540).
T2 sequence (whole entry): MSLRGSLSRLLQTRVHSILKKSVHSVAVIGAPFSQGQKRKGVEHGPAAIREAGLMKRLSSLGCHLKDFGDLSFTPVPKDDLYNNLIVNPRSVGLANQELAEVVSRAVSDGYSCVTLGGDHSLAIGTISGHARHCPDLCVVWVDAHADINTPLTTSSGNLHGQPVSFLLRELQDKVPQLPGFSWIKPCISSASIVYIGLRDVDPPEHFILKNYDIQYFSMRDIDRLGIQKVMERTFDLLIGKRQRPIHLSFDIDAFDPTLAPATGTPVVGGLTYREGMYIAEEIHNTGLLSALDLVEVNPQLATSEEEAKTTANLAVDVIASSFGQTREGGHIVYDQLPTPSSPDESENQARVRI
The experiment in a line: in vitro enzyme assay to detect the production of urea directly proportional to the activity of Arginase II. Also: in the data most compounds retested in dose-response had high values. Conditions: 33.3 µM. The class given is functional.

Test [7] concerns the target T3, Proteasome subunit beta (Trypanosoma cruzi) (UniProt O96673).
T3 sequence (whole entry): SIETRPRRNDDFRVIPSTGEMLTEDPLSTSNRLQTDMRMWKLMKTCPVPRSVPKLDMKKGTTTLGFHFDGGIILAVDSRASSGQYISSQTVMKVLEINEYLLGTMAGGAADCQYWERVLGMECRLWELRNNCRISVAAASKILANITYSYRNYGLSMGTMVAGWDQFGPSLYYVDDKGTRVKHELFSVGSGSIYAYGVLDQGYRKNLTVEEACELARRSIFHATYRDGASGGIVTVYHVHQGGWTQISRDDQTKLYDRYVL
The experiment in a line: Trypanosoma cruzi proteasome chymotrypsin-like activity (TcProtChymo) assay. Also: in the data most compounds retested in dose-response had high values. Type of test: functional. To be noted: 9.37 µM.

For test [8], the species on record is Homo sapiens. The test is described as follows: To identify inhibition of the IFN signalling (Jak-Stat) pathway via expression of an eGFP reporter gene under the control of an IFN-stimulated response element (ISRE) containing MxA promoter. Type of test: functional. Conditions: 30 µM.
Test [9] deals with T4, Tyrosyl-tRNA synthetase, putative (Trypanosoma cruzi (strain CL Brener)) (UniProt Q4DSP6).
T4 sequence (whole entry): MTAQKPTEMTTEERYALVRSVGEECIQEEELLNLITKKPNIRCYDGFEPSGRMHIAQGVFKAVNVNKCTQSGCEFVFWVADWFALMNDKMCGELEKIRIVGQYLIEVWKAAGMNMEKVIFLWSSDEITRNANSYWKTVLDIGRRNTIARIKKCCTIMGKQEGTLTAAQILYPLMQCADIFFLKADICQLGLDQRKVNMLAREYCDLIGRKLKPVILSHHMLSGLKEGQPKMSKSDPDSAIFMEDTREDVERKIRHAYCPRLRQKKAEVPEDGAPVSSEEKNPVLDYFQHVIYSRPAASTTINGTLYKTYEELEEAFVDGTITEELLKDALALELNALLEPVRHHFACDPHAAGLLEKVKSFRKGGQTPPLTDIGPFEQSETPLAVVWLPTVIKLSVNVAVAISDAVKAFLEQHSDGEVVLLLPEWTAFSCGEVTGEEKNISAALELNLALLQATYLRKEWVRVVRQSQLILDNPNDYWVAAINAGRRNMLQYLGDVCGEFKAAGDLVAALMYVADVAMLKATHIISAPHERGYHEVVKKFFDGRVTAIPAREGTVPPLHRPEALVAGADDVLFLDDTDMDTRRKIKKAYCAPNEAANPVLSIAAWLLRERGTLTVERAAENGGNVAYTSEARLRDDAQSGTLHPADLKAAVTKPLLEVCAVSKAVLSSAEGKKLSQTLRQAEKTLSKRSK
The experiment in a line: Trypanosoma cruzi tyrosyl tRNA synthetase (TcYRS) _High Tyrosine SOP. Also: in the data most compounds retested in dose-response had high values. Type of test: functional. To be noted: 30 µM.

Test [10] addresses T4, Tyrosyl-tRNA synthetase, putative (Trypanosoma cruzi (strain CL Brener)). The experiment in a line: Trypanosoma cruzi tyrosyl tRNA synthetase (TcYRS) SOP. Conditions: 30 µM. The class given is functional.
For test [11], the target named is Chromo domain-containing protein 1 (Saccharomyces cerevisiae (strain ATCC 204508 / S288c) (Baker's yeast)) (UniProt P32657). The test is described as follows: ScCHD-1 Enzyme Inhibition Assay. Also: in the data most compounds retested in dose-response had high values. The class given is functional. Conditions: 30 µM.
Chromo domain-containing protein 1 (Saccharomyces cerevisiae (strain ATCC 204508 / S288c) (Baker's yeast)), sequence (P32657 whole entry, the tested form may be a part): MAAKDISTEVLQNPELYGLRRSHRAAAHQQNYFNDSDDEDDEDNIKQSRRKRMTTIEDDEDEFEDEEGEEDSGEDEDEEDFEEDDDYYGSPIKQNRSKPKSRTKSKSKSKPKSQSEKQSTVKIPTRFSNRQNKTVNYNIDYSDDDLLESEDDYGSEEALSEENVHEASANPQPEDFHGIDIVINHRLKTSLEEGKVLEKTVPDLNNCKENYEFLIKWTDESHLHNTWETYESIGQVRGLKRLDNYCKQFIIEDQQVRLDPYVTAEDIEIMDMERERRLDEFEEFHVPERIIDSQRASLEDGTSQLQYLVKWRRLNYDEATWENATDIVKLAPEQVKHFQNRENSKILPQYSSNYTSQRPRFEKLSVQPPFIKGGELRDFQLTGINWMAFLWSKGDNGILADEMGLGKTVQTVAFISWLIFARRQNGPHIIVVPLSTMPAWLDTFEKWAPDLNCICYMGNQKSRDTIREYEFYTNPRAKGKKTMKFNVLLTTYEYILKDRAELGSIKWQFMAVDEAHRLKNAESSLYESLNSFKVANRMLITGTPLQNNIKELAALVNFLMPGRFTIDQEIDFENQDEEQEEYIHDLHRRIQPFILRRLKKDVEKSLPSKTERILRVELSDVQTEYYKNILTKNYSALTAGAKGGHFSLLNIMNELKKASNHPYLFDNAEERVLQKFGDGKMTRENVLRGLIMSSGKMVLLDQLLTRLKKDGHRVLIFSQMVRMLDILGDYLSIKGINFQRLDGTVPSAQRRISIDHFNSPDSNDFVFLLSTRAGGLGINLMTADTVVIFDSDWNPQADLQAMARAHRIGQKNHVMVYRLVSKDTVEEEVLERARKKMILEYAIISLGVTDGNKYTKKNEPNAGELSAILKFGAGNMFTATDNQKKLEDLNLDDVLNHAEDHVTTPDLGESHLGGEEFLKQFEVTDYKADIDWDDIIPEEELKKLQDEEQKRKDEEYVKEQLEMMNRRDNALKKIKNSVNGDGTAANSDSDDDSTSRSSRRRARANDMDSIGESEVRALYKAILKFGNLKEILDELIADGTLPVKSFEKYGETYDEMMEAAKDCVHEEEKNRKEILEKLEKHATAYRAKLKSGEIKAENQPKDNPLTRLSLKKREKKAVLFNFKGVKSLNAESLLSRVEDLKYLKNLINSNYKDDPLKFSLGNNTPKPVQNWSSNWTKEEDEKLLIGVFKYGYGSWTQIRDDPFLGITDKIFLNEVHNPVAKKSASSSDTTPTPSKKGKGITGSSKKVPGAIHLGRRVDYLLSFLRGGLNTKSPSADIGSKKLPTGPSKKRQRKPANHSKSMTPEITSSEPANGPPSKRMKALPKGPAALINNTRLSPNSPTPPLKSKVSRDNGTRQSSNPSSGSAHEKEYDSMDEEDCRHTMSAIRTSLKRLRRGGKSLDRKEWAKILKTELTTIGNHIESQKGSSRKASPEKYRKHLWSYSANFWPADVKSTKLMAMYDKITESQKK

Protein translocase subunit SecA (Escherichia coli (strain K12)), sequence (P10408 whole entry): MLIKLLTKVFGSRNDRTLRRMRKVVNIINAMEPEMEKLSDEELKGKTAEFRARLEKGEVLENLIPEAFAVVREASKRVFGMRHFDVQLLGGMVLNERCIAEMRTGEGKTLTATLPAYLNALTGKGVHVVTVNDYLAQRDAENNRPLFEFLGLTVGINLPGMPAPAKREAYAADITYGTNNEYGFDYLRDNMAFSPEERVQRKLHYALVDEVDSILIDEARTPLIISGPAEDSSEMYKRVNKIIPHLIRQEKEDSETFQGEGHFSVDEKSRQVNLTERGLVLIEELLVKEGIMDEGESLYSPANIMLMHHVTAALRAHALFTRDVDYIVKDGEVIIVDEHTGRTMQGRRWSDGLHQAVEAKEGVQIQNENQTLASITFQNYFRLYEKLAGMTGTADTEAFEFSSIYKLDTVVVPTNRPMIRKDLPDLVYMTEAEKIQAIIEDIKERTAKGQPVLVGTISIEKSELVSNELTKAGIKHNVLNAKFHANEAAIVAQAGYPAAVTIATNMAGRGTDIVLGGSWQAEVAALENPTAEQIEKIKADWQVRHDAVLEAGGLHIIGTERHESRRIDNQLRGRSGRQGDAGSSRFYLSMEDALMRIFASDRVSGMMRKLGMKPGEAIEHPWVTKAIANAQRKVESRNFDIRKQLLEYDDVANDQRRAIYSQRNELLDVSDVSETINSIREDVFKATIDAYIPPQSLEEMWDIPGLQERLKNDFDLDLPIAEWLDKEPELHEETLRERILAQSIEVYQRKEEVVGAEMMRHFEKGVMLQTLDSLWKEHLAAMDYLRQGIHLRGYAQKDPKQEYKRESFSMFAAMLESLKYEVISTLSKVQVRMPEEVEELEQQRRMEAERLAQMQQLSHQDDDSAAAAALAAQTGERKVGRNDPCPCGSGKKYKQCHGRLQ
Sialic acid-binding Ig-like lectin 9 (Homo sapiens), sequence (Q9Y336 whole entry): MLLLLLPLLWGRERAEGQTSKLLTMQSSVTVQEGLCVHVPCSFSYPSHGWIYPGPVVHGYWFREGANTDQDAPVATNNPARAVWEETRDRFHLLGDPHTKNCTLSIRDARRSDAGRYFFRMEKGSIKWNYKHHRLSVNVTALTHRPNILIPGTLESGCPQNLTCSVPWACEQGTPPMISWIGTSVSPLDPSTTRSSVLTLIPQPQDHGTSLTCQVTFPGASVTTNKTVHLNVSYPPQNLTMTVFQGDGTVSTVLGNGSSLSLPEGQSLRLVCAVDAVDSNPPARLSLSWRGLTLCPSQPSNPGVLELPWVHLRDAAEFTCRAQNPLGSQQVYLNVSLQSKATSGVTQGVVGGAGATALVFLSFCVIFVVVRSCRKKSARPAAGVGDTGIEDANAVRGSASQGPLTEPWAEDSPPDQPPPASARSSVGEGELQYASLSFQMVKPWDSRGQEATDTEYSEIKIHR

With `CN1CCOC(CNCc2coc(-c3cccs3)n2)C1` (stereo unspecified), the Percent Effect in test [1] is -2.66%; in test [2], 22.8%; in [3], -18.2%; in test [4], -13.1%; in test [5] it was 5.38%; in [6], 3.42%. The Percent Effect in [7] was 8.27%; in [8], 12.8%; in [9], 8.37%; in test [10] it was 21.5%; in [11], -14.2%.

As for `Cc1ccc(N2CCCN(C(=O)C3(C#N)CCCCC3)CC2)nn1`, the Percent Effect in [1] was -6.11%; in test [2] it was 5.26%; in test [3], -4.48%; in [4], 3.79%; in test [5], 6.39%; in [6], 1.53%. In addition, the Percent Effect in test [7] was 0.668%; in test [8], -2.34%; in test [9] it was 5.39%; in test [10] it was 0%; in test [11], -14.5%.

Turning to `NC(=O)N1CCC2(CC1)CN(c1ccsc1)C(=O)CO2`, the Percent Effect was -5.13% in [1]; 10.7% in [2]; 4.87% in [3]; 0.623% in test [4]; -7.68% in test [5]; -3.96% in [6]. Besides, the Percent Effect was -2.38% in [7]; 11% in [8]; -3.19% in test [9]; -1.28% in test [10]; -2.23% in test [11].

For the molecule `Cn1nc(CNC(=O)c2ccc(Cl)cc2)c2c1CCOC2`, the Percent Effect was -1.53% in test [1]; 2.6% in test [2]; 6.72% in test [3]; 8.57% in [4]; 0.0986% in test [5]; -3.23% in test [6]. Besides, the Percent Effect was 1.22% in [7]; 5.87% in [8]; 4.23% in test [9]; 6.41% in test [10]; -3.86% in [11].

For the molecule `CC(=O)NCCc1cc(N2CCN(C(C)=O)CC2)nc(C2CC2)n1`, the Percent Effect in test [1] is 2.03%; in test [2], -6.76%; in test [3] it was 10.3%; in test [4], -0.0242%; in test [5] it was -3.75%; in test [6] it was 1.16%. Besides, the Percent Effect is 9.36% in [7]; 7.59% in [8]; 2.15% in [9]; -1.3% in [10]; -3.42% in [11].

In the case of `Cc1nc(C2CCCCN2C(=O)c2ccccc2)ncc1C(=O)N(C)C` (stereo unspecified), the Percent Effect was 0.833% in test [1]; -5.33% in test [2]; 7.56% in test [3]; 0.633% in [4]; -1.97% in test [5]; 4.89% in test [6]. In addition, the Percent Effect in [7] was 0.0881%; in [8], 10.8%; in test [9], 1.06%; in test [10], 1.28%; in test [11], 0.34%.

Consider `COc1ncccc1CNc1cc(N2CCCC2CO)ncn1` (stereo unspecified), for which the Percent Effect was -1.73% in test [1]; 2.6% in [2]; -6.5% in test [3]; 5.75% in test [4]; 3.75% in test [5]; -8.54% in [6]. Also, the Percent Effect is 13.3% in test [7]; 20.9% in test [8]; 3.88% in test [9]; 12.2% in test [10]; -10.4% in [11].

`CCn1cc(CN2CCc3nc(N4CCOCC4)nc(O)c3CC2)cn1`: the Percent Effect in test [1] was -7.19%; in [2], 12.2%; in [3], -3.19%; in [4], 18.1%; in test [5], 0.988%; in test [6] it was -6.26%. For the same molecule, the Percent Effect is 7.64% in test [7]; 4.24% in test [8]; 3.23% in test [9]; 9.09% in test [10]; -27.2% in test [11].

For the molecule `Cn1nc(C2CCCN(Cc3cccc(F)c3)C2)c2nccnc21` (stereo unspecified), the Percent Effect in test [1] was -3.38%; in test [2], 9.46%; in test [3], 9.97%; in test [4], 14.6%; in [5] it was 6.13%; in test [6], -1.62%. In addition, the Percent Effect was 9.05% in test [7]; 13.8% in test [8]; 2.15% in test [9]; 16.9% in test [10]; -15.8% in [11].

`CN1CC[C@H](c2ccccc2)[C@@H]2[C@H]1CCCCN2C(=O)c1cnccn1`: the Percent Effect is -2.95% in test [1]; -4.05% in test [2]; 7.03% in test [3]; 1.21% in test [4]; 3.75% in [5]; -5.34% in [6]. In addition, the Percent Effect was 10.8% in test [7]; 3.3% in test [8]; 4.3% in test [9]; 3.9% in test [10]; -14% in [11].

As to `O=C(c1ccccn1)N1CCn2cnc(COCC3CC3)c2C1`, the Percent Effect was -2.21% in [1]; 0% in test [2]; 3.19% in test [3]; 4.7% in test [4]; -2.86% in test [5]; 3.23% in [6]. Moreover, the Percent Effect in [7] is 9.57%; in test [8] it was -0.697%; in test [9], -10.6%; in test [10], -16.7%; in test [11], -11%.
